This is part of a sample that, as a whole, favours compounds with a hit. Of some 83,000 tested, about 20% had one in any assay.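 For each line, cells grew in 96-well plates with the test compound present at a single concentration for 48 hours.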 The source made the active and inactive calls. The calls were made as follows: active = growth percent below 10; inactive = the rest.
Key:
Test in all cases: NCI-60 one-dose screen, 48 h (100 = growth as untreated, 0 = no growth, -100 = all killed)
SK-MEL-2 melanoma = details: 10 µM unless noted
EKVX NSCLC = details: 10 µM unless noted
SN12C renal = details: 10 µM unless noted
UO-31 renal = details: 10 µM unless noted
TK-10 renal = details: 10 µM unless noted
ACHN renal = details: 10 µM unless noted
CAKI-1 renal = details: 10 µM
CCRF-CEM leukemia = details: 10 µM unless noted
MOLT-4 leukemia = details: 10 µM unless noted
A498 renal = details: 10 µM unless noted

Measured: growth

CSc1ccc(/C(=N/N=C(N)N)c2ccccc2)cc1
inactive: SK-MEL-2 melanoma 58.7% | EKVX NSCLC 48.1% | SN12C renal 27.9% | UO-31 renal 35.1% | TK-10 renal 63.9% | ACHN renal 28.6% | CAKI-1 renal 42% | CCRF-CEM leukemia 10.6% | MOLT-4 leukemia 22.3%

CC(C)SC1=NC(=C(C(=N1)NC2=ClC=CC=C2)C#N)C3=CC=CC=C3
inactive: SK-MEL-2 melanoma 125% | EKVX NSCLC 84% | SN12C renal 36.7% | UO-31 renal 24.7% | TK-10 renal 112% | ACHN renal 23.4% | CAKI-1 renal 64.5% | A498 renal 71.6% | CCRF-CEM leukemia 63.4% | MOLT-4 leukemia 83.3%

N=c1c2cc(-c3ccccc3)oc2ncn1/N=C/c1ccccc1
inactive: SK-MEL-2 melanoma 97.2% | EKVX NSCLC 86.5% | SN12C renal 86.1% | UO-31 renal 85.6% | TK-10 renal 80.3% | ACHN renal 75.1% | CAKI-1 renal 67.5% | A498 renal 77.8% | MOLT-4 leukemia 65.3%

CCOC(=O)c1c(NCC(=O)Nc2ccc(Br)cc2)sc2c1CCCC2
inactive: SK-MEL-2 melanoma 68.7% | EKVX NSCLC 76% | SN12C renal 18.2% | UO-31 renal 54.3% | TK-10 renal 81.4% | ACHN renal 14.8% | CAKI-1 renal 27% | CCRF-CEM leukemia 18.2% | MOLT-4 leukemia 16.8%

Cc1nn(-c2ccc(Br)cc2)c2nc(CCl)[nH]c(=O)c12
active: UO-31 renal -90.1%
inactive: SK-MEL-2 melanoma 99.9% | EKVX NSCLC 99.5% | SN12C renal 100% | TK-10 renal 111% | ACHN renal 94.8% | CAKI-1 renal 96.3% | CCRF-CEM leukemia 83.6%

Oc1ccccc1/C=N/Nc1nc(N/N=C/c2ccccc2O)nc(N2CCOCC2)n1
inactive: SK-MEL-2 melanoma 72% | EKVX NSCLC 22.2% | SN12C renal 27.2% | UO-31 renal 19.8% | TK-10 renal 47.9% | ACHN renal 28.1% | CCRF-CEM leukemia 42.3% | MOLT-4 leukemia 45.1%
active: CAKI-1 renal 4.56%

COc1ccc(-c2cc(-c3ccc(Cl)cc3)nc3nc(N)nn23)cc1
inactive: SK-MEL-2 melanoma 103% | EKVX NSCLC 99.3% | SN12C renal 97.6% | UO-31 renal 81% | TK-10 renal 93.2% | ACHN renal 96.3% | CAKI-1 renal 83.7% | CCRF-CEM leukemia 95% | MOLT-4 leukemia 89%

COc1ccc(Cn2cc3c(c2-c2cc(OC)c(OC)c(OC)c2)CCCc2cnoc2-3)cc1N
inactive: SK-MEL-2 melanoma 55.4% | EKVX NSCLC 46.6% | SN12C renal 40.5% | UO-31 renal 38.2% | TK-10 renal 78.9% | ACHN renal 40.1% | CAKI-1 renal 31.5% | CCRF-CEM leukemia 15.5% | MOLT-4 leukemia 17.4%

CCCCCCNC(=O)Oc1ccc(/C(=C(/C)c2ccc(OC)cc2)c2ccc(OCCN3CCCC3)cc2)cc1
inactive: SK-MEL-2 melanoma 93.4% | EKVX NSCLC 79.5% | SN12C renal 82.3% | UO-31 renal 38.7% | TK-10 renal 116% | ACHN renal 84.3% | CAKI-1 renal 87% | CCRF-CEM leukemia 62.4% | MOLT-4 leukemia 30.4%

O=c1[nH]c(CNc2ccc(NCc3c(-c4ccccc4)no[n+]3[O-])cc2)nc2c1cnn2-c1ccccc1
inactive: SK-MEL-2 melanoma 77.2% | EKVX NSCLC 51.3% | SN12C renal 78.9% | UO-31 renal 55.9% | TK-10 renal 102% | ACHN renal 70.4% | CAKI-1 renal 55.1% | CCRF-CEM leukemia 57.9% | MOLT-4 leukemia 44%

N#C/C(=C\c1ccc(Cl)cc1Cl)C(N)=O
inactive: SK-MEL-2 melanoma 106% | EKVX NSCLC 105% | SN12C renal 98.3% | UO-31 renal 94.4% | TK-10 renal 102% | ACHN renal 101% | CAKI-1 renal 90.8% | CCRF-CEM leukemia 89.7% | MOLT-4 leukemia 109%

O=C(Nc1cccc(Cl)c1)Nc1nc2ccc([N+](=O)[O-])cc2s1
active: SK-MEL-2 melanoma -24.1% | SN12C renal 4.02% | UO-31 renal 7.26% | TK-10 renal -2.79% | ACHN renal 5.59% | CAKI-1 renal 3.38% | CCRF-CEM leukemia 9.48% | MOLT-4 leukemia 2.36%
inactive: EKVX NSCLC 10%

CCOc1ccc2nc(NC(=O)Nc3ccccc3C)sc2c1
inactive: SK-MEL-2 melanoma 48.5% | EKVX NSCLC 72% | SN12C renal 58.7% | UO-31 renal 66.3% | TK-10 renal 64.5% | ACHN renal 67% | CAKI-1 renal 60.9% | CCRF-CEM leukemia 47.7% | MOLT-4 leukemia 34.5%

COc1cc(CNC(=O)Cc2ccccc2[N+](=O)[O-])ccc1OCC(=O)NO
inactive: SK-MEL-2 melanoma 104% | EKVX NSCLC 100% | SN12C renal 99.5% | UO-31 renal 83.1% | TK-10 renal 122% | ACHN renal 103% | CAKI-1 renal 90.4% | CCRF-CEM leukemia 102% | MOLT-4 leukemia 107%

CCCCCCNC(=O)Oc1ccc(/C(=C(\C)c2ccc(Cl)cc2)c2ccc(OCCN(C)C)cc2)cc1
inactive: SK-MEL-2 melanoma 98% | EKVX NSCLC 60.5% | SN12C renal 69.9% | UO-31 renal 43.6% | TK-10 renal 88.9% | ACHN renal 71.5% | CAKI-1 renal 70.4% | CCRF-CEM leukemia 36% | MOLT-4 leukemia 13.4%

Source: PubChem BioAssay (NCI)
